Experimental data: PubChem BioAssay
Calls of active or inactive are those of the source.

Key:
[1] = E. coli DRC41 culture turbidity changes, primary screen, E. coli filamentation inducer project, strain DRC41, OD650, 48 h (AID 1152);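 note: E. coli MC1000 strain DRC41 lacking acrAB efflux pump and sulA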; details: E. coli DRC41 (acrAB sulA), higher = more signal, called active from +8 up or from −8 down
[2] = small-molecule binders of probe aLefty1, primary screen, biochemical, small-molecule microarray, 635/667 nm fluorescence (AID 1153); details: higher = more signal;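 note: score merges spot fluorescence with signal-to-noise ratio from the scanned slide images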
[3] = PSAC antagonists in infected red cells, primary screen, cell-based, P. falciparum Indochina, OD700, 1 h (AID 1154); details: P. falciparum Indochina infected RBC osmotic lysis, higher = more signal, called active from +8 up or from −8 down
[4] = PSAC antagonists in infected red cells, primary screen, cell-based, P. falciparum Indochina, OD700, 2 h (AID 1155);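 note: lysis reports solute entry through the parasite surface anion channel PSAC; channel blockers reduce lysis of infected cells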; details: P. falciparum Indochina infected erythrocytes, osmotic lysis OD700; higher = more signal, called active from +8 up or from −8 down
[5] = osmotic lysis modulators in infected erythrocytes, primary screen, PSAC antagonist project, cell-based, P. falciparum Indochina, OD700, 3 h (AID 1156); details: higher = more signal, called active from +8 up or from −8 down
[6] = PSAC antagonists in infected red cells, primary screen, cell-based, P. falciparum Indochina, OD700, 18 h (AID 1157); details: P. falciparum Indochina infected erythrocytes, osmotic lysis OD700, 18 h; higher = more signal, called active from +8 up or from −8 down
[7] = modulators of S6 phosphorylation in cells, primary screen, cell-based, A549, cytoblot, luminescence, serum-stimulated (AID 1158); details: A549 phospho-S6 cytoblot, 5 h, higher = more signal;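 note: serum-stimulated A549 lung adenocarcinoma cells; signal is phosphorylated S6 detected by cytoblot immunostaining with HRP secondary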
[8] = target: NADPH oxidase 2 (Homo sapiens) (UniProt P04839); test: NOX2-dependent H2O2 signal modulators, primary screen, NOX inhibitor project, cell-based, HEK293-NOX2, PMA-stimulated, Amplex Red fluorescence (AID 1159); details: 45 min, higher = more signal, called active from +8 up or from −8 down; note: test concentration not given here
[9] = target: NADPH oxidase 4 (Homo sapiens) (UniProt Q9NPH5); test: NOX4-dependent H2O2 signal modulators, primary screen, NOX inhibitor project, cell-based, HEK293-NOX4, tetracycline-induced, Amplex Red fluorescence (AID 1160); details: 45 min, higher = more signal, called active from +8 up or from −8 down
[10] = target: NADPH oxidase 5 (Homo sapiens) (UniProt Q96PH1); test: NOX5-dependent H2O2 signal modulators, primary screen, NOX inhibitor project, cell-based, HEK293-NOX5, Amplex Red fluorescence (AID 1161); details: HEK293-NOX5, ionomycin, 45 min, higher = more signal
Sequence of NADPH oxidase 5 (Homo sapiens) (Q96PH1 whole entry, looked up): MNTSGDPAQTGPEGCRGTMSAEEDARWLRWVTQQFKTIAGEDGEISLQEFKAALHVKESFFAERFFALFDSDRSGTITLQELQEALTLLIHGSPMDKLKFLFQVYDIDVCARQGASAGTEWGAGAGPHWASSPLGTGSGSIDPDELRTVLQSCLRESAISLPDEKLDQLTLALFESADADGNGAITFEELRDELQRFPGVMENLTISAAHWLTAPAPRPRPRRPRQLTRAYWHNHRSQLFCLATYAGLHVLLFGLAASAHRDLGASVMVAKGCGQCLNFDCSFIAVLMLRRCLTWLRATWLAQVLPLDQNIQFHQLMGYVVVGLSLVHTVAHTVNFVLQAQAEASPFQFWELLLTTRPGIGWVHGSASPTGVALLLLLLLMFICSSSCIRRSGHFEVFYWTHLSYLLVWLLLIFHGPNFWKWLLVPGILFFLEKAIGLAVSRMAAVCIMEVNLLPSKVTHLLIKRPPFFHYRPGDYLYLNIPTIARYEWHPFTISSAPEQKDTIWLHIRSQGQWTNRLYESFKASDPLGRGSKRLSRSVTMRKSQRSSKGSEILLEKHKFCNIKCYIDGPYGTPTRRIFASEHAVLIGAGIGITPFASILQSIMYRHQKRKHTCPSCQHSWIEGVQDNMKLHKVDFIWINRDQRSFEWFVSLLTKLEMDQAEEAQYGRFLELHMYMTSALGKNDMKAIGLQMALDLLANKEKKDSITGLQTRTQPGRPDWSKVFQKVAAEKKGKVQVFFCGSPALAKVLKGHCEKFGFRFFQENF

Sequence of NADPH oxidase 4 (Homo sapiens) (Q9NPH5 whole entry, looked up): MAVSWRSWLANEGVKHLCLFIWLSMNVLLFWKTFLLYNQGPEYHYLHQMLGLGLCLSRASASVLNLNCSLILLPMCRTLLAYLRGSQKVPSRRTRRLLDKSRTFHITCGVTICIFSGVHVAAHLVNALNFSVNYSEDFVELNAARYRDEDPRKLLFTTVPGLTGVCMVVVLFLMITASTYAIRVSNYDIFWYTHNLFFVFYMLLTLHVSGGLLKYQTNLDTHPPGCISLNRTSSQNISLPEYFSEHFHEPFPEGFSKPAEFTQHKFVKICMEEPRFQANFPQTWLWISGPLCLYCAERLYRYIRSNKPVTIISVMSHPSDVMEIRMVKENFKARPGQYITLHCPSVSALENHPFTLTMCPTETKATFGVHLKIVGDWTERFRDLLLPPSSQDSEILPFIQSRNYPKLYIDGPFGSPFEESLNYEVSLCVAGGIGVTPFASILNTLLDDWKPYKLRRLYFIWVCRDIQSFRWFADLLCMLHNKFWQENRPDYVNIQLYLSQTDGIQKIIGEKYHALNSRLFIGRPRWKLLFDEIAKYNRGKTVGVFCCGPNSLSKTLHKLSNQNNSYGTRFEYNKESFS
Sequence of NADPH oxidase 2 (Homo sapiens) (P04839 whole entry, looked up): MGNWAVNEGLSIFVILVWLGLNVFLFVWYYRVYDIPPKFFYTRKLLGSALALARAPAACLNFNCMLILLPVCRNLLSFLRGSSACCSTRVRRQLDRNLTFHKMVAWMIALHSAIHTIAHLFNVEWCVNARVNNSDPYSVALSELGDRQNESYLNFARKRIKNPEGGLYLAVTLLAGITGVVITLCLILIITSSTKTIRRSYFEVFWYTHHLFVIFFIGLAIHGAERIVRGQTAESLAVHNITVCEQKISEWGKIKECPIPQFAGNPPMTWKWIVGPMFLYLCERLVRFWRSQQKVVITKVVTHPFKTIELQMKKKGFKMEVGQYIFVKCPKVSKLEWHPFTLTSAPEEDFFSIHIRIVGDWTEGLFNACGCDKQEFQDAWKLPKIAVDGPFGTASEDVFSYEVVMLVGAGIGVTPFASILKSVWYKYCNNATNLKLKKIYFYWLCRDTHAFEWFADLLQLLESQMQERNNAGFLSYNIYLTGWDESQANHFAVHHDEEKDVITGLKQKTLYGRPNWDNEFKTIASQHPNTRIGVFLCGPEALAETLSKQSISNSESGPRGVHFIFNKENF

Compound | z-score [1] | composite z-score [2] | z-score [3] | z-score [4] | z-score [5] | z-score [6] | z-score [7] | z-score [8] | z-score [9] | z-score [10]
COc1ccc(O[C@@H]2[C@H](O)CO[C@H]2C=Cc2ccccc2)cc1 | -0.164 (inactive) | -0.237 | 1.65 (inactive) | -0.518 (inactive) | -0.433 (inactive) | -0.323 (inactive) | 0.243 | 0.335 (inactive) | -0.426 (inactive) | -0.102
O=C1[C@H]2[C@H]3[C@H](O)[C@H](O)CC(=NOC[C@@H](O)COCc4ccco4)[C@H]3CC[C@H]2C(=O)N1C[C@@H]1CCCO1 | -0.362 (inactive) | -0.324 | 0.342 (inactive) | 0.276 (inactive) | -0.425 (inactive) | 0.33 (inactive) | -0.637 | 0.276 (inactive) | 0.557 (inactive) | -0.0426
COc1ccc(O[C@@H]2[C@H](O)CO[C@@H]2C=Cc2ccccc2)cc1 | -1.74 (inactive) | 0.417 | 5.53 (inactive) | -0.0327 (inactive) | 1.23 (inactive) | -0.66 (inactive) | 1.49 | 0.561 (inactive) | -0.92 (inactive) | -2.07
CC(C)=CCCC(C)=CCON=C1C[C@@H](O)[C@@H](O)[C@@H]2[C@@H]3C(=O)N(C(C)(C)C)C(=O)[C@@H]3CC[C@@H]12 | -1.31 (inactive) | 0.167 | 1.43 (inactive) | 0.761 (inactive) | 0.916 (inactive) | 0.821 (inactive) | -0.227 | -1.14 (inactive) | -1.2 (inactive) | -0.411
CCOC(=O)[C@H](Cc1ccccc1)NC(=O)CCC1CC(OC(=O)NCc2ccc3c(c2)OCO3)CC2(CCCC(COC(=O)NCCc3ccccc3OC)O2)O1 (stereo not given in full) | -0.567 (inactive) | -0.0547 | 1.3 (inactive) | 0.627 (inactive) | -0.451 (inactive) | 0.222 (inactive) | -0.254 | 0.799 (inactive) | -1.05 (inactive) | 1.28
C[C@@H]1C=CCC(=O)OC[C@H]2O[C@@H](C=C[C@@H]2O)[C@H](C)C=CCC(=O)OC1 | 0.625 (inactive) | -0.106 | 0.119 (inactive) | -1.48 (inactive) | -0.71 (inactive) | -2.02 (inactive) | 1.61 | -0.601 (inactive) | 0.346 (inactive) | 0.58
CCCNC(=O)OC[C@H]1O[C@H](CCON=C(C)C)C=C[C@@H]1Oc1ccc(OC)cc1 | -1.21 (inactive) | 0.209 | 0.683 (inactive) | 0.411 (inactive) | -0.551 (inactive) | 0.367 (inactive) | -0.131 | -0.278 (inactive) | 0.389 (inactive) | -0.533
COc1cccc([C@H]2Oc3ccc(OC)cc3C(=NO[C@H](C)c3cn([C@H](CO)Cc4ccccc4)nn3)[C@@H]2O)c1 | 0.348 (inactive) | -0.142 | 1.38 (inactive) | 0.0637 (inactive) | 0.151 (inactive) | 0.22 (inactive) | -0.16 | -0.809 (inactive) | 0.364 (inactive) | -0.781
CCOC(=O)[C@H](CC(C)C)NC(=O)CCC1CC(OC(=O)NCc2ccc3c(c2)OCO3)CC2(CCCC(COC(=O)NCCCN3CCCC3=O)O2)O1 (stereo not given in full) | 0.015 (inactive) | 0.0004 | 1.08 (inactive) | 0.448 (inactive) | -0.447 (inactive) | 0.003 (inactive) | 0.375 | 0.242 (inactive) | 0.187 (inactive) | 0.32
CC(=O)OC[C@H]1O[C@H](CC=NO[C@H](C)c2cn([C@H](CO)Cc3ccccc3)nn2)C=C[C@@H]1OC(C)=O | -0.176 (inactive) | -0.007 | 0.639 (inactive) | 0.103 (inactive) | 0.238 (inactive) | 0.391 (inactive) | -0.871 | -0.0815 (inactive) | 0.835 (inactive) | -1.3
CCOC(=O)[C@H](CC(C)C)NC(=O)CCC1CC(OC(=O)NCCc2ccc(F)cc2)CC2(CCCC(COC(=O)NCCOc3ccccc3)O2)O1 (stereo not given in full) | -0.221 (inactive) | -0.263 | 4.92 (inactive) | 0.394 (inactive) | 0.881 (inactive) | 0.323 (inactive) | 0.45 | 1.82 (inactive) | 0.31 (inactive) | 1.33
CCOC(=O)NN=C1C[C@@H](O)[C@@H](O)[C@@H]2[C@@H]3C(=O)N([C@@H](C)c4ccccc4)C(=O)[C@@H]3CC[C@@H]12 | -0.0718 (inactive) | -0.0523 | -0.308 (inactive) | 0.0095 (inactive) | -0.611 (inactive) | -0.0871 (inactive) | -0.25 | -0.819 (inactive) | 0.589 (inactive) | -0.143
CO[C@@H]1COC(=O)[C@H](CCSC)NC(=O)CC=C[C@@H](C)COC(=O)CCC[C@H]1C | 0.337 (inactive) | 0.729 | 19.7 (active) | 3.14 (inactive) | 2.07 (inactive) | 1.18 (inactive) | 0.016 | -1.12 (inactive) | 0.369 (inactive) | -0.918
